Experimental data: PubChem BioAssay (EPA / NIEHS)
Several values for one entry are separate records, joined by “and”; a condition that tells them apart may be missing. Equal entries are not always repeated. Records with an inconclusive call do not appear. Activity calls are given as the source filed them. The calls were made as follows: active = hit-call score of the fitted dose curve at least 0.9, where 1 is the maximum; inconclusive = response in the unintended direction; inactive = score below 0.9.

molecular target: Cellular tumor antigen p53 (Homo sapiens) (UniProt P04637); assay: TOX21_p53_BLA_p5_ratio: Tox21 HCT-116 p53 Agonism Beta-lactamase Assay, Ratio, Phase 5 (AID 2283599)
Sequence (P04637 whole entry, looked up): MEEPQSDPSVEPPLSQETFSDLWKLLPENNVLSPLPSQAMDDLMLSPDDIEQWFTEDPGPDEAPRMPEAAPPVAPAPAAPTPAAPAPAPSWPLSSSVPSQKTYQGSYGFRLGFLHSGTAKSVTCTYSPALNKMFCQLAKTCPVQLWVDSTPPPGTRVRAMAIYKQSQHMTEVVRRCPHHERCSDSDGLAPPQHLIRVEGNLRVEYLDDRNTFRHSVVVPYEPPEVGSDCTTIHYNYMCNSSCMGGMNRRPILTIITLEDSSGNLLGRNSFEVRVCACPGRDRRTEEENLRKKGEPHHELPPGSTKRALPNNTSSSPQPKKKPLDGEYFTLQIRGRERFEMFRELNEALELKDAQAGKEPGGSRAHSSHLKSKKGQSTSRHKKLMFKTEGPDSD
Outline: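 Beta-lactamase reporter ratio (blue 460 nm over green 530 nm, 405 nm excitation) after 2 h CCF4-AM loading, in HCT-116 cells exposed 16 h at 37 C to compounds pinned at 217-fold dilution. Increases relative to DMSO baseline scored.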

Compound	outcome	AC50
CCCCCCCCCCCCC(=O)O	inactive	–
OCCN1C[C@H](O)[C@@H](O)[C@H](O)[C@H]1CO	inactive	–
Cc1ccc(NC(=O)N(C)C)cc1NC(=O)N(C)C	inactive	–
OCCN1CCN(CCCN2c3ccccc3C=Cc3ccccc32)CC1	inactive	–
NC(=O)CCCCC(N)=O	inactive	–
Oc1cccc(-c2c3nc(c(-c4cccc(O)c4)c4ccc([nH]4)c(-c4cccc(O)c4)c4nc(c(-c5cccc(O)c5)c5ccc2[nH]5)CC4)C=C3)c1	–	37.1 µM (active) and 38.3 µM (active)
CCOC(=O)[C@H](CCc1ccccc1)N[C@@H](C)C(=O)N1Cc2ccccc2C[C@H]1C(=O)O	inactive	–
NCCS	inactive	–
O=C(O)CONC(=O)c1ccccc1	inactive	–
CC(C)N=c1cc2n(-c3ccc(Cl)cc3)c3ccccc3nc-2cc1Nc1ccc(Cl)cc1	inactive	–
CC(C)C(=O)OC(=O)C(C)C	inactive	–
CC(C)(C)CC(C)(C)c1cc(Cc2cc(C(C)(C)CC(C)(C)C)cc(-n3nc4ccccc4n3)c2O)c(O)c(-n2nc3ccccc3n2)c1	inactive	–
CC(C)(C)NC[C@H](O)COc1cccc2c1CCCC2=O	inactive	–
CN1CCN(CCCN2c3ccccc3Sc3ccc(C(F)(F)F)cc32)CC1	inactive	–
CCNC(=O)/C=C/c1cccc(Br)c1	inactive	–
